Compounds without any hit were thinned out: in the full panel of roughly 83,000, 20% have a hit.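 For each line, cells grew in 96-well plates with the test compound present at a single concentration for 48 hours.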 Unmarked numbers belong to inactive results. Calls of active or inactive are those of the source.

For this experiment, the system named is HCC-2998 colon. Kind of experiment: NCI-60 one-dose screen, 48 h (100 = growth as untreated, 0 = no growth, -100 = all killed). Conditions: 10 µM. The procedure:
Growth inhibition of the HCC-2998 human tumor cell line is measured as a screen for anti-cancer activity. Cells are grown in 96 well plates and exposed to the test compound for 48 hours. Compounds are tested at a single concentration, which is 10^-5 M for most compounds. The reported endpoint is percent growth (GI% or GIPRCNT), where numbers from 0 - 100% represent growth inhibition, and numbers from -100% - 0 represent cell death. For example, a value of 40 represents 60% growth inhibition. A value of 0 means no net growth occurred over the course of the experiment. A value of -40 indicates 40% of cells at the beginning of the experiment died by the end of the experiment. A value of -100 means all cells are dead at the end of the experiment.
NCI-60 Human Tumor Cell Lines Screen was performed using the standard one-dose NCI protocol, which is described in more detail at https://dtp.cancer.gov/discovery_development/nci-60/default.htm.
Compounds with GIPRCNT values below 10 were considered active. Activity score was based on GIPRCNT using the following formula: […]
Score is 0 for GIPRCNT values of 100 or above, 50 for GIPRCNT values of 0, and 100 for GIPRCNT values of -100.
For `CC1=C2C(=C[C@@](C)(COP(=O)(Oc3ccccc3)Oc3ccccc3)[C@@H]2O)C(=O)[C@@](C)(O)C12CC2`, the growth was -85.5% (active).

For the compound `O=C(/C=C/c1ccc(Br)cc1)c1nc2ccccc2n1Cc1ccc(Br)cc1`, the growth was -89.6% (active).

With `C[C@H]1[C@H](OC(=O)CCC(=O)N(CCCc2cn(-c3ccc([N+](=O)[O-])cc3)nn2)CCNc2ccnc3cc(Cl)ccc23)O[C@@H]2OC3(C)CC[C@H]4[C@H](C)CC[C@@H]1[C@@]24OO3`, the growth is 49.9%.

In the case of `C[C@H]1[C@@H](Oc2ccc(-c3cn(-c4ccnc5cc(Cl)ccc45)nn3)cc2)O[C@@H]2OC3(C)CC[C@H]4[C@H](C)CC[C@@H]1[C@@]24OO3`, the growth was 48.8%.

As to `COCCOCCOCCOc1ccc(-n2cc(-c3ccc(O[C@H]4O[C@@H]5OC6(C)CC[C@H]7[C@H](C)CC[C@@H]([C@H]4C)[C@@]57OO6)cc3)nn2)cc1`, the growth is 59.2%.

On to `COc1cc2cc(C(=O)N3C[C@@H](CCl)c4c3cc(OC(=O)N3CCN(C)[C@@H]5CSSC[C@H]53)c3ccccc43)[nH]c2c(OC)c1OC`, for which the growth is -79.9% (active).

With `O=C(/C=C/c1ccccc1Cl)c1nc2ccccc2n1Cc1ccc(F)cc1`, the growth is -99.7% (active).

For the compound `C#CCCCN(CCNc1ccnc2cc(Cl)ccc12)C(=O)CCC(=O)O[C@@H]1O[C@@H]2OC3(C)CC[C@H]4[C@H](C)CC[C@@H]([C@H]1C)[C@@]24OO3`, the growth is 20.7%.

For the compound `C#CC[Se]C(=O)c1ccc(C(=O)[Se]CC#C)s1`, the growth was 94.7%.

Turning to `COc1cc(OC)c(/C=C/C(=O)c2nc3ccccc3n2Cc2ccc(F)cc2)c(OC)c1`, the growth was 105%.

As for `CC[C@]12C=CCN3CC[C@@]4(c5ccc(OC)cc5N(C)[C@H]4[C@@](O)(C(=O)OC)[C@@H]1OC(=O)CCC[P+](c1ccc(C)cc1)(c1ccc(C)cc1)c1ccc(C)cc1)[C@@H]32`, the growth was -91.4% (active).

Turning to `COC(=O)c1ccc(-n2cc(CCCN(CCNc3ccnc4cc(Cl)ccc34)C(=O)CCC(=O)O[C@@H]3O[C@@H]4OC5(C)CC[C@H]6[C@H](C)CC[C@@H]([C@H]3C)[C@@]46OO5)nn2)cc1`, the growth is 49.5%.

`C[C@H]1[C@H](OC(=O)CCC(=O)Nc2cnccn2)O[C@@H]2OC3(C)CC[C@H]4[C@H](C)CC[C@@H]1[C@@]24OO3`: the growth was 63.5%.

In the case of `CC(C)N=C([Se])NC(=O)c1ccccc1`, the growth is -35.5% (active).

Take `CC(C)N=C([Se])NC(=O)c1cccs1`: the growth is 27.6%.

For the compound `O=C(/C=C/c1ccc(Cl)cc1)c1nc2ccccc2n1Cc1ccc(F)cc1`, the growth was 32.5%.

Take `COc1ccc(/C=C/C(=O)c2nc3ccccc3n2Cc2ccc(Br)cc2)cc1`: the growth is 54.2%.

Turning to `CN(C)CCc1cn(C2CCC2)c2cccc(O)c12`, the growth is -46.1% (active).

As for `CCOP(=O)(OCC)C(NC(C)=O)C(=O)SCCN` (stereo not given), the growth is 104%.

On to `O=C(/C=C/c1ccccc1)c1nc2ccccc2n1Cc1ccc(F)cc1`, for which the growth was -95.8% (active).

On to `O=C(NCCCCC(c1ccc(F)cc1)c1ccc(F)cc1)Nc1ccc([N+](=O)[O-])c(C(F)(F)F)c1`, for which the growth was 7.86% (active).

As to `COc1cc2cc(C(=O)N3C[C@@H](CCl)c4c3cc(OC(=O)N3CCN(C(=O)CCC(=O)N5CCN(C)CC5)[C@@H]5CSSC[C@@H]53)c3ccccc43)[nH]c2c(OC)c1OC`, the growth was -99.1% (active).

Take `O=C(/C=C/c1ccc(Cl)cc1Cl)c1nc2ccccc2n1Cc1ccc(F)cc1`: the growth is 27.3%.

As for `O=C(/C=C/c1ccco1)c1nc2ccccc2n1Cc1ccc(Br)cc1`, the growth was 12.7%.

As to `CC[C@]12C=CCN3CC[C@@]4(c5ccc(OC)cc5N(C)[C@H]4[C@@](O)(C(=O)OC)[C@@H]1OC(=O)CCC[P+](c1ccc(F)cc1)(c1ccc(F)cc1)c1ccc(F)cc1)[C@@H]32`, the growth was 22.4%.

On to `O=C(/C=C/c1ccc(F)cc1)c1nc2ccccc2n1Cc1ccc(Br)cc1`, for which the growth was -97.6% (active).

For `O=C(/C=C/c1cccc(Br)c1)c1nc2ccccc2n1Cc1ccc(F)cc1`, the growth is 25%.

In the case of `CCOC(=O)C1=C(Nc2ccccc2)C(=O)OC12C(=O)Nc1ccccc12` (stereo not given), the growth is 115%.

With `COC(=O)C[C@](O)(CCCC(C)C)C(=O)O[C@H]1C(OC)=C[C@@]23CCCN2CCc2cc4c(cc2[C@@H]13)OCO4`, the growth is -36.4% (active).

Regarding `CC[C@]12C=CCN3CC[C@@]4(c5ccc(OC)cc5N(C)[C@H]4[C@@](O)(C(=O)OC)[C@@H]1OC(=O)CCCC[P+](c1ccc(OC)cc1)(c1ccc(OC)cc1)c1ccc(OC)cc1)[C@@H]32`, the growth is -88.4% (active).

On to `C=CC[Se]C(=O)c1ccc(C(=O)[Se]CC=C)s1`, for which the growth was -85.7% (active).

For the compound `CC1=C(C=O)C2=C(C)C3(CC3)[C@@](C)(O)C(=O)C2=C1`, the growth was 17.2%.

For the compound `COC(=O)C[C@](O)(CCC(C)C)C(=O)O[C@H]1C(OC)=C[C@@]23CCCN2CCc2cc4c(cc2[C@@H]13)OCO4`, the growth was -62.4% (active).

Consider `COc1cc(OC)c(S(=O)(=O)N(CCCl)CCCl)cc1C(=O)/C=C/c1cc(OC)c(OC)c(OC)c1`, for which the growth is -91.1% (active).

With `COc1ccc(OC)c(/C=C/C(=O)c2nc3ccccc3n2Cc2ccc(F)cc2)c1`, the growth is -93.6% (active).

`C=CC[Se]C(=O)c1cncc(C(=O)[Se]CC=C)c1`: the growth was -92.6% (active).

For `CC12OOC(C)(OO1)C2CCC(=O)NCCNc1ccnc2cc(Cl)ccc12` (stereo not given), the growth is 99.7%.

Regarding `C[C@H]1[C@H](OC(=O)CCC(=O)N(CCCc2cn(-c3ccc(CN4CCOCC4)cc3)nn2)CCNc2ccnc3cc(Cl)ccc23)O[C@@H]2OC3(C)CC[C@H]4[C@H](C)CC[C@@H]1[C@@]24OO3`, the growth is 40.1%.

For the compound `Cc1ccc2[nH]c(=S)n(-c3ccc(F)cc3)c(=O)c2c1`, the growth was 111%.

As to `C[C@H]1[C@H](OC(=O)CCC(=O)N(CCCc2cn(-c3ccc(C#N)cc3)nn2)CCNc2ccnc3cc(Cl)ccc23)O[C@@H]2OC3(C)CC[C@H]4[C@H](C)CC[C@@H]1[C@@]24OO3`, the growth was 70.3%.

The record behind these values is PubChem BioAssay (NCI).
